# According to PubChem BioAssay (NCI):
# Values joined by “and” are separate entries in the source; they are usually repeats but may differ in a detail not shown here. Equal entries are not always repeated. Compounds without any hit were thinned out: in the full panel of roughly 83,000, 20% have a hit.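 The test compound was applied at a single concentration to cells in 96-well plates for 48 hours, and percent growth was recorded.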 Active and inactive are the calls of the source.
# Tested on: CAKI-1 renal
# Experiment: NCI-60 one-dose screen, 48 h (100 = growth as untreated, 0 = no growth, -100 = all killed)
# Conditions: 1 µM
# Procedure: Growth inhibition of the CAKI-1 human tumor cell line is measured as a screen for anti-cancer activity. Cells are grown in 96 well plates and exposed to the test compound for 48 hours. Compounds are tested at a single concentration, which is 10^-5 M for most compounds. The reported endpoint is percent growth (GI% or GIPRCNT), where numbers from 0 - 100% represent growth inhibition, and numbers from -100% - 0 represent cell death. For example, a value of 40 represents 60% growth inhibition. A value of 0 means no net growth occurred over the course of the experiment. A value of -40 indicates 40% of cells at the beginning of the experiment died by the end of the experiment. A value of -100 means all cells are dead at the end of the experiment.
# NCI-60 Human Tumor Cell Lines Screen was performed using the standard one-dose NCI protocol, which is described in more detail at https://dtp.cancer.gov/discovery_development/nci-60/default.htm.
# Compounds with GIPRCNT values below 10 were considered active. Activity score was based on GIPRCNT using the following formula: […]
# Score is 0 for GIPRCNT values of 100 or above, 50 for GIPRCNT values of 0, and 100 for GIPRCNT values of -100.
row,Compound,growth
1,CNC(=O)c1cc(Oc2ccc(CC(=O)Nc3cc(C(C)(C)C)nn3C)cc2)ccn1,57.9% (inactive)

# Same assay, conditions: 10 µM
row,Compound,growth
1,CC(C)(C)c1cc(NC(=O)Cc2ccc(-c3cnc4cc(-c5cnn(CCN6CCOCC6)c5)ccc4n3)cc2)no1,1.21% (active)
2,CC1(C)OB(c2ccc(Cn3cc(F)c(=O)[nH]c3=O)cc2)OC1(C)C,85.7% (inactive)
3,CNC(=O)c1cc(Oc2ccc(CC(=O)Nc3cc(C(C)(C)C)nn3C)cc2)ccn1,61.3% (inactive)

# Same assay, conditions: 10 µM unless noted
row,Compound,growth
1,CN1C(=O)C(N=Nc2ccc([N+](=O)[O-])cc2)SC1=S (stereo not given),103% (inactive) and 75.3% (inactive)
2,CCC(O)c1ccccc1 (stereo not given),-23.1% (active) and 97% (inactive)
3,O=C(O)CN(CCN(CC(=O)O)CC(=O)O)CCN(CC(=O)O)CC(=O)O,-7.19% (active) and 87% (inactive)
4,S=C1SCN(Cc2ccccc2)CN1Cc1ccccc1,76.1% (inactive)
5,NC(=O)C1CC2C=CC1C2 (stereo not given),76.1% (inactive) and 69.2% (inactive)
6,CC(C(=O)O)n1cc(C#N)c(=O)[nH]c1=O (stereo not given),86.5% (inactive) and 93.1% (inactive)
7,CN1CCN(C2CCN(C(=O)Nc3cc(Oc4ccc(NC(=O)C5(C(=O)Nc6ccc(F)cc6)CC5)c(F)c4)ccn3)CC2)CC1,-34.8% (active) and 44.8% (inactive)
8,CCOC(=O)C(CNc1ccccc1)C(=O)OCC,94.9% (inactive)
9,CN(C)CCC(=O)c1ccc(Cl)cc1,102% (inactive) and 106% (inactive)
10,CCN(CC)CCCC(C)Nc1cnc(C(=O)Nc2cc(F)cc3cccnc23)cn1 (stereo not given),36.7% (inactive) and -38.3% (active)
11,Nc1cc(-c2cccc(OC(F)(F)F)c2)nc2ccc(N3CCCC3)cc12,30.7% (inactive) and 35.3% (inactive) and 41.7% (inactive)
12,Cn1cc(-c2cc3c(Nc4ccc(CC(=O)Nc5cc(C(C)(C)C)on5)cc4)ncnc3[nH]2)cn1,-10.5% (active) and 7.18% (active)
13,O=C(Nc1ccc([N+](=O)[O-])cc1Cl)c1cc(Cl)ccc1O,-0.639% (active) and -4.62% (active)
14,O=S(=O)(Nc1ccccc1)C1CCCCC1,86.5% (inactive) and 98.7% (inactive)
15,Cc1cc(O)c(C(C)C)cc1S(=O)(=O)O (tested in a mixture with another compound),67.7% (inactive) and 12.1% (inactive) and 74.4% (inactive)
16,O=C(O)C1C2C=CC(C2)C1C(=O)O (stereo not given),98.2% (inactive) and 7.77% (active) and 98.7% (inactive)
17,Cc1cc(N=Nc2ccc(C)c(N=Nc3cc(C)c(N)cc3N)c2)c(N)cc1N,78.2% (inactive) and 78.7% (inactive)

row,Compound,growth
1,c1ccc2c(CC3=NCCN3)cccc2c1,92.9% (inactive)
2,Cc1ccc(S(=O)(=O)Nc2nc3ccccc3nc2Nc2ccc3nsnc3c2)cc1,59.2% (inactive) and 31.3% (inactive)
3,C[N+](C)(C)CN1C(=O)c2ccccc2C1=O,94.4% (inactive)
4,CCOC(=O)c1c(C)oc(C)c(C(=O)OCC)c1=O,103% (inactive) and 95.4% (inactive)
5,NC(=S)NS(=O)(=O)c1ccc(N)cc1,94.8% (inactive)
6,OC(CSc1ccccc1)CN1CCN(c2cccc(Cl)c2)CC1 (stereo not given),92.2% (inactive) and 87.9% (inactive)
7,Nc1nc2ncc(CNc3ccc(C(=O)N[C@@H](CCc4nn[nH]n4)C(=O)O)cc3)nc2c(=O)[nH]1,93% (inactive) and 101% (inactive)
8,COc1ccc2ccccc2c1/C=N/N1CCCCC1,85.7% (inactive)
9,COc1ccccc1/C=N\N=C(N/N=C/c1ccccc1OC)N/N=C/c1ccccc1OC,43.6% (inactive) and 33.7% (inactive)
10,CC(C)(O)Cn1cc(-c2ccc3nc(OC4CC4)ccc3c2)c2c(N)ncnc21,80.9% (inactive) and 70.1% (inactive)
11,COc1ccc2nc(Cl)cc(C)c2c1,85.6% (inactive)
12,O=C1OC2(c3ccccc31)c1ccc(O)c(O)c1Oc1c2ccc(O)c1O,104% (inactive) and 114% (inactive)
13,Cc1nn(-c2ccccc2)nc1C(=O)Nc1ccccc1C(=O)NCC1CC1,97.6% (inactive) and 37.7% (inactive)
14,O=C(c1ccc(Cl)cc1)C(NCCO)c1ccc(Cl)cc1 (stereo not given),102% (inactive)
15,CN(C)c1ccc(/C=C(\C#N)c2ccccc2)cc1,41.1% (inactive) and 43.3% (inactive)
16,O=CC(O)C(O)C(O)CO (stereo not given),106% (inactive) and 117% (inactive)

# Same assay, conditions: 30 µM
row,Compound,growth
1,CC(C)(C)c1cc(NC(=O)Cc2ccc(-c3cnc4cc(-c5cnn(CCN6CCOCC6)c5)ccc4n3)cc2)no1,3.67% (active)
2,CNC(=O)c1cc(Oc2ccc(CC(=O)Nc3cc(C(C)(C)C)nn3C)cc2)ccn1,76.5% (inactive)

# Same assay, conditions: 50 µM
row,Compound,growth
1,CC1(C)OB(c2ccc(Cn3cc(F)c(=O)[nH]c3=O)cc2)OC1(C)C,75.1% (inactive)
